Results on 98 molecules are retold here after PubChem BioAssay AID492997 (Johns Hopkins Ion Channel Center, 2010).

SMILES strings stand for the structures. Among all 4,900 compounds or so, about 2,000 (41%) were called active.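 How the source made its calls: active means thallium signal drop beyond 5 SD of the untreated control mean, on both duplicate plates; inactive means the rest.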 So high a share suggests a set chosen from earlier hits. The list is a sample of the results.

Broadly, the inhibition is the change of the read-out against control, counted positive when it falls.

The nature of this assay: nonspecific activity without KCNK9 expression – cell-based, second counter screen, non-induced KCNK9-HEK293, counter-screen for KCNK9 inhibitor project, confirmation (AID 492997).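 On inhibition: plate controls were buffer only IC0 wells for no effect and SID17386958 at its maximal inhibitory level for full effect.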 The note with it: non-induced KCNK9-HEK293, FluxOR thallium flux, at 10 µM; active compounds read high. For orientation: Counterscreens check selectivity or assay interference.
For `CCOC(=O)CSc1nc2c(sc(=S)n2CCc2ccccc2)c(=O)n1Cc1ccco1`, the inhibition is 35.5% (active).

As to `C=CCOc1ccc(/C=N/NC(=O)C(C)Sc2ccccn2)cc1OCC` (stereo not drawn), the inhibition is 39% (active).

Regarding `Clc1ccc(COn2c(-c3ccc(Cl)cc3Cl)nc3ncccc32)cc1`, the inhibition was 45% (active).

Consider `Cc1ccc(C(=O)/C=C/c2c(C)nn(-c3ccccc3)c2Cl)cc1`, for which the inhibition result is “inactive”.

As for `Cc1ccccc1CSCCNC(=O)c1ccc(N(C)S(=O)(=O)c2ccccc2)cc1`, the inhibition result was “inactive”.

Take `Cc1cc(C=O)c(C)n1-c1ccc(NC2CCCCC2)c([N+](=O)[O-])c1`: the inhibition is 55% (active).

Consider `CCOC(=O)N1CCN(C(=O)COc2ccc3oc4c(c3c2)CCCC4)CC1`, for which the inhibition result was “inactive”.

With `CCCCNC(=S)N/N=C1\CCCCc2ccccc21`, the inhibition entry is “inactive”.

Turning to `O=c1cc(CN2CCN(c3cccc(Cl)c3)CC2)c2cc3c(cc2o1)CCCC3`, the inhibition entry is “inactive”.

Take `CCN(CC)C(=O)CC1(c2ccccc2OC)CCOC(C(C)C)C1` (stereo not drawn): the inhibition was 38% (active).

Consider `O=C(CSCc1ccc(Cl)cc1)N1CCN(Cc2ccc3c(c2)OCO3)CC1`, for which the inhibition entry was “inactive”.

As to `O=C(COC(=O)/C(=C/c1cccs1)c1cccs1)NCc1ccccc1Cl`, the inhibition is 31% (active).

In the case of `COC(C(=O)Nc1ccc(S(=O)(=O)Nc2ccc(C)c(C)c2)cc1)c1ccccc1` (stereo not drawn), the inhibition result was “inactive”.

In the case of `Cc1ccc(NC(=O)c2cc([N+](=O)[O-])ccc2Cl)c(O)c1`, the inhibition was 32% (active).

`Cc1ncoc1C(=O)N1CCCC(C(=O)c2ccc3c4c(cccc24)CC3)C1` (stereo not drawn): the inhibition result is “inactive”.

For `O=C(Nc1ccc(Oc2ccccc2)cc1)c1ccco1`, the inhibition is 39.5% (active).

As to `O=C(/C=C/NNC(=O)c1cccc(Br)c1)c1ccccc1`, the inhibition was 50% (active).

For the molecule `CC(C)(C)NC(=O)NC(=O)CN1CCC(Cc2ccccc2)CC1`, the inhibition result was “inactive”.

Consider `N#Cc1nc(Cc2cccc3ccccc23)oc1NCc1ccc2c(c1)OCO2`, for which the inhibition was 53.5% (active).

`CN(c1ccccc1)S(=O)(=O)c1cccc(NC(=O)Cc2c(F)cccc2Cl)c1`: the inhibition was 23.5% (active).

On to `CC(C)(C)C1CCC(C(=O)NCC(c2cccs2)N2CCOCC2)CC1` (stereo not drawn), for which the inhibition result was “inactive”.

Take `CCCCN(CC)C(=O)C1CCCN(S(=O)(=O)c2cccc3nsnc23)C1` (stereo not drawn): the inhibition entry is “inactive”.

`CCCCN(Cc1ccccc1)C(=O)C1CCN(Cc2sccc2C)CC1`: the inhibition entry was “inactive”.

For `COc1cc(NC(=S)NCCSc2ccc(C)cc2)cc(OC)c1`, the inhibition was 24% (active).

In the case of `Cc1cccc(NC(=O)CN2CCCN(S(=O)(=O)c3ccc(Br)s3)CC2)c1`, the inhibition is 39.5% (active).

Consider `CC(C)N(C(=O)CSc1nc(COc2ccccc2)nc2ccccc12)C(C)C`, for which the inhibition was 29.5% (active).

Turning to `Clc1ccc(CSc2nnc(/C=C/c3ccccc3)o2)c(Cl)c1`, the inhibition entry is “inactive”.

`C=CCc1cc(S(=O)(=O)c2ccc(O)c(CC=C)c2)ccc1O`: the inhibition is 26% (active).

For `Clc1cccc(-c2nc3nc4ccccc4nc3n2Cc2ccco2)c1`, the inhibition entry is “inactive”.

For `CCOC(=O)C1=C(C)Nc2sc(C(=O)c3ccc(Br)cc3)c(N)c2C1c1ccc(C(=O)OC)cc1` (stereo not drawn), the inhibition is 32.5% (active).

In the case of `O=C(Nc1ccc(Cl)c(Cl)c1)N1CC=C(c2ccccc2)CC1`, the inhibition entry is “inactive”.

As to `O=C(Nc1nnc(SCc2ccc(Cl)cc2Cl)s1)C1COc2ccccc2O1` (stereo not drawn), the inhibition entry was “inactive”.

As to `Cc1cccc2cc(CN(Cc3nnnn3Cc3ccccc3)C3CCCC3)c(=O)[nH]c12`, the inhibition result is “inactive”.

On to `O=C(NNc1ccccc1Cl)C(O)(c1cccc(C(F)(F)F)c1)c1cccc(C(F)(F)F)c1`, for which the inhibition result was “inactive”.

As for `Fc1cccc(Cl)c1CSc1ccc(-c2ccco2)nn1`, the inhibition was 32% (active).

In the case of `CC1(C)CC(=O)CC2(C1)NCC(c1ccccc1Cl)c1c2[nH]c2ccccc12` (stereo not drawn), the inhibition was 33% (active).

As to `CCC(C)(C)n1nnnc1C(c1cccs1)N1CCN(c2nc3ccccc3s2)CC1` (stereo not drawn), the inhibition is 34.5% (active).

Turning to `COc1cc(Cl)c(S(=O)(=O)N2CCN(Cc3ccc4c(c3)OCO4)CC2)cc1Cl`, the inhibition result was “inactive”.

For the molecule `O=C(NCCCc1ccccc1)c1cc(COc2c(F)cccc2F)on1`, the inhibition result was “inactive”.

Take `CCCCC(=O)Nc1ccccc1N1CCN(c2ccc(F)cc2)CC1`: the inhibition is 43% (active).

Turning to `O=C(N/N=C/c1ccccn1)c1cccc(NC(=O)c2ccc(Cl)cc2)c1`, the inhibition was 22.5% (active).

Take `O=C(NC(=S)Nc1ccccc1C(=O)O)c1ccc(-c2ccc(Br)cc2)o1`: the inhibition result was “inactive”.

With `Cc1ccc(C2=NN(C)c3nc4ccccc4n3C2)cc1`, the inhibition entry was “inactive”.

For `O=C(CSCc1ccc(Br)cc1)Nc1ccc(S(=O)(=O)N2CCCCCC2)cc1`, the inhibition entry is “inactive”.

With `COc1ccc(OC)c(-c2csc(-c3cccs3)n2)c1`, the inhibition is 26.5% (active).

In the case of `CCC1=NN(C(=O)Cc2ccc([N+](=O)[O-])cc2)C(O)(c2ccc(Br)cc2)C1` (stereo not drawn), the inhibition was 28.5% (active).

In the case of `CCc1nnc(NS(=O)(=O)c2ccc(NC(=S)NC(=O)/C=C/c3cccs3)cc2)s1`, the inhibition entry was “inactive”.

In the case of `Cc1ccc(-c2csc(NCCc3nc4cc(Cl)c(Cl)cc4n3CCOCCO)n2)cc1`, the inhibition is 36% (active).

For `CC1=C/C(=N\OS(=O)(=O)c2ccccc2)C=CC1=O`, the inhibition result is “inactive”.

For `FC(F)(F)c1cc(-c2ccco2)nc(NCc2ccc(Cl)cc2)n1`, the inhibition is 60.5% (active).

Consider `Cc1ccc(C(=O)c2c(NC(=O)c3ccncc3)sc3c2CCCC3)cc1`, for which the inhibition result was “inactive”.

In the case of `CCOC(=O)c1cc2sccc2n1Cc1ccc(C#N)cc1`, the inhibition is 53% (active).

Take `CCN(CC)S(=O)(=O)c1ccc(N(C)Cc2ccc(C(F)(F)F)cc2)nc1`: the inhibition was 39.5% (active).

In the case of `CCCSc1nc(NCc2ccco2)c2c3c(sc2n1)COC(C)(CC)C3` (stereo not drawn), the inhibition was 38.5% (active).

For the molecule `CCC/C=C(\CCC)C(NC(=O)Cc1ccccc1)c1ccc(C(=O)OC)cc1` (stereo not drawn), the inhibition is 53% (active).

As for `COc1cccc(-c2cc3nc4c(c(N5CCC6(CC5)OCCO6)n3n2)CCCC4)c1`, the inhibition was 27% (active).

For the molecule `CC1(C)CC(N2CCN(C(c3ccccc3)c3ccccc3)CC2)=CC(=[N+]2CCCCC2)C1`, the inhibition was 36% (active).

Regarding `O=C1/C(=C/c2ccc3c(c2)OCO3)CCC/C1=C\c1ccc2c(c1)OCO2`, the inhibition entry is “inactive”.

As to `Cc1cc(C)cc(OCC(=O)Nc2cc(NC(=O)COc3cc(C)cc(C)c3)cc(C(=O)O)c2)c1`, the inhibition entry was “inactive”.

Turning to `Cc1ccccc1N1CCN(Cc2nc(Cc3ccccc3F)no2)CC1`, the inhibition result was “inactive”.

For the molecule `CCn1cnc2scc(-c3ccc(C)c(C)c3)c2c1=O`, the inhibition result was “inactive”.

On to `O=C(CNCCC1=CCCCC1)Nc1ccccc1N1CCCCCC1`, for which the inhibition was 38.5% (active).

Turning to `Cc1cccc(C(=O)Nc2ccccc2N2CCN(c3ccc(F)cc3)CC2)c1`, the inhibition was 29.5% (active).

On to `CN(C)c1ccc(C(CNC(=O)c2ccc(F)cc2)c2c[nH]c3ccccc23)cc1` (stereo not drawn), for which the inhibition was 39% (active).

On to `CCOc1ccc(CN(Cc2ccco2)C(c2cccs2)c2nnnn2C(C)(C)C)cc1` (stereo not drawn), for which the inhibition was 41% (active).

With `O=C1N=C2SCCN2/C1=C\c1c(Cl)cccc1Cl`, the inhibition result is “inactive”.

`O=C(COC(=O)c1c2c(nc3ccccc13)CCCC2)c1ccc(Br)s1`: the inhibition is 22.5% (active).

`Cc1cc2ccccn2c1C(=O)c1cccc(F)c1`: the inhibition result was “inactive”.

`C[C@@]12C(=O)N(c3cccc(Br)c3)C(=O)N1[C@H](c1ccc(Cl)cc1)[C@@H]1C(=O)N(C3CCCCC3)C(=O)[C@@H]12`: the inhibition result was “inactive”.

As for `Cc1csc(Nc2ccc(Cl)cc2)[n+]1-c1ccc(Cl)cc1`, the inhibition entry is “inactive”.

As to `Cc1ccc(N2CCN(S(=O)(=O)c3ccc(F)cc3)CC2)c(C)c1`, the inhibition entry was “inactive”.

Take `Cc1ccnc(N2CCN(C(=O)CSc3nc4ccccc4nc3N3CCCCC3)CC2)c1`: the inhibition result was “inactive”.

As for `COc1ccc(Nc2ncnc3sc(-c4ccccc4)cc23)c(OC)c1`, the inhibition entry was “inactive”.

Regarding `COCCN(C(=S)Nc1cccc(Cl)c1C)C(C)c1ccco1` (stereo not drawn), the inhibition entry was “inactive”.

Regarding `O=C(C[C@H]1C(=O)N(c2ccc(F)c(F)c2)C[C@@H]1Cc1ccccc1)Nc1ccccc1`, the inhibition is 37% (active).

On to `C=CCN(N=Nc1cccc([N+](=O)[O-])c1)c1cccc([N+](=O)[O-])c1`, for which the inhibition was 39% (active).

For `Cc1ccc(CN(N=Nc2nonc2N)c2nonc2N)c(C)c1`, the inhibition is 43.5% (active).

For the molecule `O=S(=O)(c1ccc(F)cc1)N1CCN(Cc2ccccc2C(F)(F)F)CC1`, the inhibition result was “inactive”.

`CCCC1=Nc2cc(C(=O)NCc3ccco3)ccc2Sc2ccccc21`: the inhibition was 39.5% (active).

Regarding `COc1ccc2c(c1)C(c1cccs1)=NNC(c1cccnc1)=N2`, the inhibition is 24.5% (active).

For `Cc1c(C(=O)Nc2ccccn2)oc2ccc(Br)cc12`, the inhibition was 29.5% (active).

Take `Brc1ccc(C2CC(c3ccccc3)=Nc3ccccc3N2)cc1` (stereo not drawn): the inhibition is 34.5% (active).

Turning to `COc1ccc(C2CC(c3cccs3)=Nc3ccccc3S2)cc1OC` (stereo not drawn), the inhibition is 33% (active).

Take `CCOc1ccccc1NC(=O)C12CC3CC(C1)CC(c1ccc(C)cc1)(C3)C2`: the inhibition entry was “inactive”.

With `Cc1[nH]c2ccccc2c1CCN(Cc1cccs1)C(=S)NC(C)(C)C`, the inhibition result is “inactive”.

In the case of `COc1cccc(OC)c1C(=O)Nc1sc2c(c1C(N)=O)CCCC2`, the inhibition result is “inactive”.

As to `O=[N+]([O-])/C=C/c1ccc2c(ccn2Cc2ccccc2)c1`, the inhibition is 44.5% (active).

Regarding `Cc1ccc(S(=O)(=O)N2CCN(C(=O)COC(=O)c3c(C)cc(C)cc3C)CC2)c(C)c1`, the inhibition result was “inactive”.

With `Cc1ccc(C(=O)c2c(NC(=O)c3ccccc3)sc(C)c2C)cc1`, the inhibition result was “inactive”.

On to `Cc1ccc(CN2CCN(/N=C/c3ccco3)CC2)c(C)c1`, for which the inhibition result is “inactive”.

For `COc1cccc(C(=O)NCCSc2ccc(Br)cc2)c1`, the inhibition result is “inactive”.

As for `Cc1ccc(Cn2ccc(NC(=O)c3cc(C(C)C)on3)n2)cc1`, the inhibition entry was “inactive”.

`Cc1cc(C)cc(NC(=O)CSCc2cnn(-c3ccccc3)c2-n2cccc2)c1`: the inhibition result was “inactive”.

As for `Cc1ccc(OS(=O)(=O)c2ccc(-c3csc(C)n3)s2)c(C)c1`, the inhibition entry is “inactive”.

As for `CCCCn1ccnc1C(=O)c1cccc(S(=O)(=O)N2c3ccccc3CC2C)c1` (stereo not drawn), the inhibition is 46.5% (active).

`Cc1ccc(OCc2cc(C(=O)N(C)CCc3ccccc3)no2)cc1C`: the inhibition entry was “inactive”.

For the molecule `COc1ccccc1/C=C/C=N/n1c(-c2ccc(Cl)cc2Cl)n[nH]c1=S`, the inhibition entry was “inactive”.

Turning to `O=C(COc1ccc(Cl)cc1Cl)N/N=C/c1ccccn1`, the inhibition result was “inactive”.
